Tested on: Vero E6 infected with SARS-CoV-2
Test: inhibition of SARS-CoV-2 cytopathic effect; higher = more antiviral protection, active = above 15
Conditions: 48 h

Measured: inhibition of SARS-CoV-2 cytopathic effect

Oc1cccc(O)c1 [resorcinol]
inactive: 1 nM -6.66% | 8.33 nM -5.24% | 100 nM -4.73% | 833.33 nM -2.6% | 10000 nM -2.66%

O=C(O)CCc1c(C(=O)O)[nH]c2cc(Cl)cc(Cl)c12
inactive: 1 nM 0.7% | 8.33 nM 2.79% | 100 nM 1.68% | 833.33 nM -2.26% | 10000 nM 0.81%

CN[C@H](C(=O)N[C@H](C(=O)N(C)[C@H](/C=C(\C)C(=O)O)C(C)C)C(C)(C)C)C(C)(C)c1ccccc1 [taltobulin]
inactive: 1 nM -0.53% | 8.33 nM -1.55% | 100 nM -0.97% | 833.33 nM -1.63% | 10000 nM -1.03%

Clc1ccc(C(Cn2ccnc2)OCc2ccsc2Cl)c(Cl)c1 (stereo not given) [tioconazole]
inactive: 1 nM 6.75% | 8.33 nM -2.6% | 100 nM 5.03% | 833.33 nM -4.33% | 10000 nM -5.16%

NS(=O)(=O)C#Cc1ccccc1 [pifithrin-mu]
active: 10000 nM 22.5%
inactive: 1 nM 2.15% | 8.33 nM 5.91% | 100 nM 2.87% | 833.33 nM 4.85%

CO[C@H]1C[C@@H]2CC[C@@H](C)[C@@](O)(O2)C(=O)C(=O)N2CCCC[C@H]2C(=O)O[C@H]([C@H](C)C[C@@H]2CC[C@H](n3cnnn3)[C@H](OC)C2)CC(=O)[C@H](C)/C=C(\C)[C@@H](O)[C@@H](OC)C(=O)[C@H](C)C[C@H](C)/C=C/C=C/C=C/1C [zotarolimus]
inactive: 1 nM -1.51% | 8.33 nM -2.41% | 100 nM -1.68% | 833.33 nM -2.21% | 10000 nM 1.71%

O=C(O)c1ccc(-c2ccc3cc(O)c(C45CC6CC(CC(C6)C4)C5)cc3c2)cc1
inactive: 1 nM 5.35% | 8.33 nM 1.59% | 100 nM 3.64% | 833.33 nM 3.49% | 10000 nM 5.63%

CC(CNC1CCCCC1)OC(=O)c1ccccc1 (stereo not given) [hexylcaine]
inactive: 1 nM 2.92% | 8.33 nM -0.38% | 100 nM -0.1% | 833.33 nM -11% | 10000 nM -2.93%

NCCC[C@H](N)C(=O)O [ornithine]
inactive: 1 nM -1.52% | 8.33 nM -1.05% | 100 nM -1.8% | 833.33 nM -2.37% | 10000 nM 2.35%

COc1cc(N)c(Cl)cc1C(=O)N[C@@H]1CCN(CCCOc2ccc(F)cc2)C[C@@H]1OC (racemic) [cisapride]
inactive: 1 nM -0.68% | 8.33 nM -0.92% | 100 nM 1.02% | 833.33 nM 2.56% | 10000 nM -4.6%

CC1(C)O[C@@H]2[C@@H](CO[C@@]3(COS(N)(=O)=O)OC(C)(C)O[C@@H]23)O1 [topiramate]
inactive: 1 nM -1.19% | 8.33 nM 1.71% | 100 nM -2.21% | 833.33 nM 0.74% | 10000 nM -0.18%

O=C(Nc1ccc(S(=O)(=O)Nc2nccs2)cc1)C(c1ccccc1)c1ccccc1
inactive: 1 nM -0.78% | 8.33 nM 3.67% | 100 nM 2.47% | 833.33 nM 2.29% | 10000 nM -2.52%

CCOc1cncc(/C=C/CCNC)c1
inactive: 1 nM 0.97% | 8.33 nM -1.63% | 100 nM -0.92% | 833.33 nM 0.41% | 10000 nM 3.59%

O=C1OC(OC(=O)c2cccnc2Nc2cccc(C(F)(F)F)c2)c2ccccc21 (stereo not given) [talniflumate]
inactive: 1 nM 2.12% | 8.33 nM -1.23% | 100 nM -2.09% | 833.33 nM 0.94% | 10000 nM 0.53%

COc1ccc2c(c1)C(C(=O)N(Cc1ccc(N(C)C)cc1)c1ccc(C(C)C)cc1)CCC2 (stereo not given)
inactive: 1 nM -2.02% | 8.33 nM 0.34% | 100 nM 3.26% | 833.33 nM 1.87% | 10000 nM -3.29%

Cc1cc2c(cc1CC(=O)c1sccc1S(=O)(=O)Nc1onc(C)c1Cl)OCO2 [sitaxentan]
inactive: 1 nM -0.88% | 8.33 nM -1.81% | 100 nM 0.75% | 833.33 nM 1.22% | 10000 nM 1.37%

O=C(OCCOCCO)c1ccccc1Nc1cccc(C(F)(F)F)c1 [etofenamate]
inactive: 1 nM 1.16% | 8.33 nM -1.53% | 100 nM 0.55% | 833.33 nM -0.46% | 10000 nM -2.39%

Nc1c(CC(=O)O)cccc1C(=O)c1ccc(Br)cc1 [bromfenac]
inactive: 1 nM -1.88% | 8.33 nM 0.84% | 100 nM -0.8% | 833.33 nM -0.93% | 10000 nM -0.48%

CSc1ccc([C@H]2CN3CCC[C@H]3c3ccccc32)cc1 (racemic)
inactive: 1 nM 3.1% | 8.33 nM 1.05% | 100 nM 2.84% | 833.33 nM 3.32% | 10000 nM 1.44%

COc1ccc(-c2nc(-c3ccc(-c4cccc(Cl)c4)o3)[nH]c2-c2ccc(OC)cc2)cc1 [neurodazine]
inactive: 1 nM 0.83% | 8.33 nM -0.31% | 100 nM 4.87% | 833.33 nM 5.51% | 10000 nM 1.25%

CCn1cnc(C(=O)NC)c1C(=O)NC [ethimizol]
inactive: 1 nM -1.81% | 8.33 nM 0.39% | 100 nM -1.18% | 833.33 nM 1.42% | 10000 nM 1.32%

CC(=O)[C@@]1(O)CC[C@H]2[C@@H]3C[C@H](C)C4=CC(=O)C=C[C@]4(C)[C@@]3(F)[C@@H](O)C[C@@]21C [fluorometholone]
inactive: 1 nM 0.01% | 8.33 nM 0.61% | 100 nM 0.19% | 833.33 nM -0.97% | 10000 nM 1.57%

Oc1c(Cl)cc(Cl)c(Cl)c1Cc1c(O)c(Cl)cc(Cl)c1Cl [hexachlorophene]
inactive: 1 nM 0.56% | 8.33 nM 1.77% | 100 nM 0.2% | 833.33 nM 2.38% | 10000 nM 8.62%

CC(C)Cc1ccc(C(C)C(=O)O)cc1 (stereo not given) [ibuprofen]
inactive: 1 nM 1.03% | 8.33 nM -0.113% | 100 nM -0.0767% | 833.33 nM 1.1% | 10000 nM -0.35%

CCCCCCCCCCC(C)(C)C(=O)Nc1c(OC)cc(OC)cc1OC
inactive: 1 nM 0.52% | 8.33 nM 6.1% | 100 nM 5.14% | 833.33 nM 0.51% | 10000 nM 0.93%

Cc1ccc2c(N3CCN(CCc4cccc(N5CCNC5=O)c4)CC3)cccc2n1
inactive: 1 nM -2.94% | 8.33 nM -3.04% | 100 nM -3.97% | 833.33 nM 1.55% | 10000 nM 1.48%

COc1[nH]c2ccc(F)cc2c1C(=O)OCC1CCN(CCNS(C)(=O)=O)CC1
inactive: 1 nM 2% | 8.33 nM 2.46% | 100 nM 0.98% | 833.33 nM 0.39% | 10000 nM 1.56%

O=c1[nH]c2ccccc2n1C1CCN(CCCC(c2ccc(F)cc2)c2ccc(F)cc2)CC1 [pimozide]
inactive: 1 nM 0.44% | 8.33 nM 1.6% | 100 nM 0.1% | 833.33 nM -0.58% | 10000 nM -5.7%

Fc1ccc(Cl)cc1-c1nc(Nc2ccncc2)c2nccnc2n1
inactive: 1 nM -0.85% | 8.33 nM 0.45% | 100 nM -1.96% | 833.33 nM -3.87% | 10000 nM -7.46%

FC(F)(F)c1ccc(N2CCNCC2)nc1Cl
inactive: 1 nM 1.34% | 8.33 nM -0.28% | 100 nM 0.72% | 833.33 nM 1.94% | 10000 nM -3.98%

CCC(=O)Nc1cccc(Oc2nc(Nc3ccc(N4CCN(C)CC4)cc3OC)ncc2Cl)c1
inactive: 1 nM -2.36% | 8.33 nM -1.81% | 100 nM -3.83% | 833.33 nM -2.5% | 10000 nM 1.78%

CCOC(=O)[C@H](CCc1ccccc1)N[C@@H](C)C(=O)N1Cc2ccccc2C[C@H]1C(=O)O [quinapril]
inactive: 1 nM 1.54% | 8.33 nM 1.58% | 100 nM 0.68% | 833.33 nM 2.09% | 10000 nM 4.29%

COc1cccc(NC(=O)/C=C/c2ccc(Cl)cc2)c1
inactive: 1 nM -1.02% | 8.33 nM -1.96% | 100 nM -1% | 833.33 nM -0.56% | 10000 nM -4.87%

C#C[C@]1(O)CC[C@H]2[C@@H]3CCC4=CC(=O)CC[C@@H]4[C@H]3CC[C@@]21CC [norgestrel]
inactive: 1 nM -2% | 8.33 nM -0.115% | 100 nM 2.25% | 833.33 nM -0.065% | 10000 nM 0.025%

c1coc(-c2nnc3sc(C4CCCCC4)nn23)c1 [cardionogen-1]
inactive: 1 nM -0.83% | 8.33 nM -0.13% | 100 nM 0.69% | 833.33 nM -1.37% | 10000 nM -1.68%

Cc1ccc(C(=O)C(C)CN2CCCCC2)cc1 (stereo not given) [tolperisone]
inactive: 1 nM -0.13% | 8.33 nM -1.26% | 100 nM -0.59% | 833.33 nM -1.06% | 10000 nM 0.32%

COc1ccc([C@@H]2CC(=O)c3c(O)cc(O)cc3O2)cc1O [hesperetin]
inactive: 1 nM 1.09% | 8.33 nM 3.18% | 100 nM 4.54% | 833.33 nM 0.97% | 10000 nM 0.11%

CCCCC1=NC2(CCCC2)C(=O)N1Cc1ccc(-c2ccccc2-c2nnn[nH]2)cc1 [irbesartan]
inactive: 1 nM -1.49% | 8.33 nM -0.93% | 100 nM 0.89% | 833.33 nM 1.9% | 10000 nM 0.85%

CC1(COc2ccc3c(c2)ncn3-c2ccc3cccc(N4CCC(N)CC4)c3n2)COC1 [crenolanib]
inactive: 1 nM -0.58% | 8.33 nM 1.15% | 100 nM 2.74% | 833.33 nM 2.21% | 10000 nM 0.74%

C=C[C@]1(C)C[C@@H](OC(=O)CSC(C)(C)CNC(=O)[C@H](N)C(C)C)[C@]2(C)[C@H](C)CC[C@]3(CCC(=O)[C@H]32)[C@@H](C)[C@@H]1O [valnemulin]
inactive: 1 nM -0.47% | 8.33 nM -0.46% | 100 nM -2.63% | 833.33 nM -4.5% | 10000 nM -4.72%

Source: the supplement of paper PMC13380429
